According to PubChem BioAssay (Tox21):
Inconclusive results are not listed. Active and inactive are the calls of the source. Unless noted, the call rests on the fitted dose curve.

Legend:
[1] = Nuclear factor erythroid 2-related factor 2/antioxidant responsive element (Nrf2/ARE) small molecule agonists: qHTS cell viability counter screen in human keratinocytes (AID 1919968; active means well fitted cell-killing curve with a large enough effect in the repeat runs; further: nearly all actives have a fitted effect of over 55% in size)
Summary of the method: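 After a 5 h attachment period, ARE-reporter keratinocytes were dosed with compounds in DMSO and then cultured 23 h at 37 C. Cell viability came from CellTiter-Fluor signal read after a further 1 h.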

[2] = Nuclear factor erythroid 2-related factor 2/antioxidant responsive element (Nrf2/ARE) small molecule agonists: luciferase reporter gene qHTS assay in human keratinocytes (AID 1919969); further: nearly all actives have a fitted effect of over 35% in size; further: potency means the concentration at half of the fitted maximal effect
[3] = molecular target: Gonadotropin-releasing hormone receptor (Homo sapiens) (UniProt P30968); assay: Human gonadotropin-releasing hormone receptor (GnRHR) small molecule agonists, calcium flux assay in GnRHR-HEK293 cells (AID 1920063); further: nearly all actives have a fitted effect of over 35% in size
Chain of Gonadotropin-releasing hormone receptor (Homo sapiens) (P30968 whole entry, looked up): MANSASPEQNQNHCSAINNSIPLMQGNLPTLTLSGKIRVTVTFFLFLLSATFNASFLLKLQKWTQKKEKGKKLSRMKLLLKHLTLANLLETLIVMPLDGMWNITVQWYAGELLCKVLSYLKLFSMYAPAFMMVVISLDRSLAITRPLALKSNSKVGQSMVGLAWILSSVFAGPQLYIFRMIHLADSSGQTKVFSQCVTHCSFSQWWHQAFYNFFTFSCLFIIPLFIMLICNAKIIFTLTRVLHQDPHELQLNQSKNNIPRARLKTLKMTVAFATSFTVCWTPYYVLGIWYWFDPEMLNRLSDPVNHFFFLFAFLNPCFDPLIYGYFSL
Summary of the method: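 We seeded human GnRHR-expressing HEK293 cells for 18 hours, loaded them with calcium dye for an hour at 37 C, added test compounds, and recorded fluorescence intensity kinetically for three minutes.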

[4] = p53 small molecule agonists, cell-based qHTS assay with human liver microsomes (AID 1963577)
Summary of the method: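 p53RE-bla reporter cells were pre-incubated 5 h at 37 C, then treated with compounds plus human liver microsomes (0.5 mg/mL final) and NADPH (0.5 mg/mL final) for 16 h at 37 C. Beta-lactamase activity was read by LiveBLAzer fluorescence after 2 h at room temperature.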

[5] = p53 small molecule agonists, cell-based qHTS assay with rat liver microsomes (AID 1963578)
Summary of the method: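 p53RE-bla cells were exposed to compounds together with rat liver microsomes (0.5 mg/mL final) and NADPH (0.5 mg/mL final) for 16 h at 37 C, then read by LiveBLAzer beta-lactamase fluorescence after 2 h at room temperature.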

[6] = p53 small molecule agonists, cell-based qHTS assay with rat liver microsomes: qHTS cell viability counter screen (AID 1963580); further: nearly all actives have a fitted effect of over 45% in size
Summary of the method: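 HCT-116 p53RE-bla, 4,000 cells/well, 5 h pre-incubation; cpd + rat liver microsomes 0.5 mg/mL + NADPH 0.5 mg/mL (final); 16 h, 37 C; CellTiter-Glo, 30 min RT; luminescence.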

[7] = p53 small molecule agonists, cell-based qHTS assay: qHTS cell viability counter screen (AID 1963581); further: nearly all actives have a fitted effect of over 45% in size
Summary of the method: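 Following 5 h attachment, HCT-116 p53RE-bla cells took up compound for 16 h at 37 C; the reporter was read with B/G FRET substrate (2 h RT), and viability then via CellTiter-Glo ATP luminescence.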

[8] = p53 small molecule agonists, cell-based qHTS assay (AID 1963582; active means well fitted activation curve with a large enough effect in the signal ratio in the repeat runs, not every such curve was filed as active; the % refers to the signal ratio)
Summary of the method: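 In this cell-based concentration-response screen, a p53 response element drives beta-lactamase; cells received DMSO-borne compounds after 5 h culture and were incubated a further 16 h before FRET substrate development.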

[9] = molecular target: 5-hydroxytryptamine receptor 2A (Homo sapiens) (UniProt P28223); assay: 5-hydroxytryptamine receptor 2A (HTR2A) small molecule antagonists, cell-based qHTS assay (AID 1963586); further: nearly all actives have a fitted effect of over 45% in size
Chain of 5-hydroxytryptamine receptor 2A (Homo sapiens) (P28223 whole entry, looked up): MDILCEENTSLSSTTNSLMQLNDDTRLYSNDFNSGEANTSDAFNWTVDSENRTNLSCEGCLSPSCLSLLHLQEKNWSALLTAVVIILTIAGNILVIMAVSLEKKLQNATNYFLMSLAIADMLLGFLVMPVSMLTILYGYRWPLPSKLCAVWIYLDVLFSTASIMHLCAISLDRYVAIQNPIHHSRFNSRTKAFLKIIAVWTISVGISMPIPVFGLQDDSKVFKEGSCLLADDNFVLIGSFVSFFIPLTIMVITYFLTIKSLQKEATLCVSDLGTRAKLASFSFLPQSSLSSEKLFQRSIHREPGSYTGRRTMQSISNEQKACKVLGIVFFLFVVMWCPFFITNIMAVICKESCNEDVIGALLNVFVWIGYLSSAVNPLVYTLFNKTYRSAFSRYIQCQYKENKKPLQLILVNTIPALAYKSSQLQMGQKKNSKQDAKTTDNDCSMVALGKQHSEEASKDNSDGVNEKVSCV
Summary of the method: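 Antagonist-mode intracellular calcium assay: DOI (4 nM) added after 5 min compound pre-incubation at room temperature to dye-loaded HTR2A-CHO cells. Fluorescence followed for 3 min, sampled every second.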

[10] = molecular target: 5-hydroxytryptamine receptor 2A (Homo sapiens) (UniProt P28223); assay: 5-hydroxytryptamine receptor 2A (HTR2A) small molecule agonists, cell-based qHTS assay (AID 1963587); further: nearly all actives have a fitted effect of over 30% in size
Summary of the method: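 Kinetic calcium-flux fluorescence (2 min, 1 sec intervals) after compound addition in agonist mode. HTR2A-CHO cells were cultured 18 h, then dye-loaded 1 h at 37 C.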

[11] = molecular target: Muscarinic acetylcholine receptor M1 (Homo sapiens) (UniProt P11229); assay: Cholinergic receptor muscarinic 1 (CHRM1) small molecule antagonists, cell-based qHTS assay (AID 1963588); further: nearly all actives have a fitted effect of over 40% in size
Chain of Muscarinic acetylcholine receptor M1 (Homo sapiens) (P11229 whole entry, looked up): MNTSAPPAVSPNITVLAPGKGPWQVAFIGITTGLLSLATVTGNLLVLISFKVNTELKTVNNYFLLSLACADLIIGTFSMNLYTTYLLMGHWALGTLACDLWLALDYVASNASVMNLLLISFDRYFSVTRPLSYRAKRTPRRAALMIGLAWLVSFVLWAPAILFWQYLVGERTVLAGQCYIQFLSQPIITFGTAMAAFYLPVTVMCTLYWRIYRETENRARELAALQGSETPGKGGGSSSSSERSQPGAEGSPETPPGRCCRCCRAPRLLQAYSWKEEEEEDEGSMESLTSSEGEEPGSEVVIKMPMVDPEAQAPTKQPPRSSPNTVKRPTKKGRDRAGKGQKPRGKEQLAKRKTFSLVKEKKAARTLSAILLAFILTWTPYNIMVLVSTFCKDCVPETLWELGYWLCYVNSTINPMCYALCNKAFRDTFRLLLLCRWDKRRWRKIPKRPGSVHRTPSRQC
Summary of the method: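 CHRM1-CHO calcium-flux assay, antagonist mode. Cells were seeded 18 h, dye-loaded 1 h at 37 C and given compound for 5 min at RT, then acetylcholine was added at 50nM. FDSS fluorescence was read 3 min; 15 concentrations, three runs.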

[12] = molecular target: Muscarinic acetylcholine receptor M1 (Homo sapiens) (UniProt P11229); assay: Cholinergic receptor muscarinic 1 (CHRM1) small molecule agonists, cell-based qHTS assay (AID 1963589); further: nearly all actives have a fitted effect of over 35% in size
Summary of the method: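 Measures agonist-induced intracellular calcium rise. Stable human CHRM1 CHO line, 1 h dye load at 37 C, compounds from DMSO, kinetic fluorescence read.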

[13] = cAMP Responsive Elements (CRE) small molecule agonists, cell-based qHTS assay (AID 1963590)
Summary of the method: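 A CRE-responsive beta-lactamase reporter in HEK 293T cells was used. Treatment ran 3 h at 37 C; detection used LiveBLAzer B/G FRET substrate for 2 h at room temperature.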

[14] = cAMP Responsive Elements (CRE) small molecule antagonists, cell-based qHTS assay (AID 1963591; active means well fitted inhibition curve with a large enough effect in the signal ratio in the repeat runs, not every such curve was filed as active; the % refers to the signal ratio)
Summary of the method: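 HEK293T cells carrying a CRE-driven beta-lactamase reporter receive compound and NKH477 (0.25 uM final) for 3 h. Fluorescence from LiveBLAzer B/G FRET substrate is read after 2 h at room temperature.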

[15] = molecular target: Beta-2 adrenergic receptor (Homo sapiens) (UniProt P07550); assay: Adrenergic beta2 receptor (ADRB2) small molecule antagonists, cell-based qHTS assay (AID 1963592); further: series mostly up to about 92 µM; nearly all actives have a fitted effect of over 50% in size
Chain of Beta-2 adrenergic receptor (Homo sapiens) (P07550 whole entry, looked up): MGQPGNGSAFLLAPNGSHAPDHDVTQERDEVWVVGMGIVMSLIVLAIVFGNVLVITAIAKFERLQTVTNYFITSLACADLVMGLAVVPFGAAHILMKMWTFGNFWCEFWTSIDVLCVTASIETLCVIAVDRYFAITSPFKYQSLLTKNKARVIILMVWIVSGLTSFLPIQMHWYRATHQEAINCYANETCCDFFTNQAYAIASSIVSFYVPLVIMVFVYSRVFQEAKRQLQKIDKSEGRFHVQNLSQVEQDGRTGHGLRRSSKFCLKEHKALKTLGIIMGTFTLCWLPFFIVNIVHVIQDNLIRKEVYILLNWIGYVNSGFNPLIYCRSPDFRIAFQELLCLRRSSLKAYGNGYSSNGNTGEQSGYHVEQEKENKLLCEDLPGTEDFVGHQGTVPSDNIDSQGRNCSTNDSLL
Summary of the method: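 Cells (CHO, stable ADRB2 overexpression) incubated 18-20hr at 37C; compounds added from DMSO; agonist mix (1nM isoproterenol, 100uM IBMX, 25uM Ro-20-1724) added; 0.5hr RT; d2-cAMP and anti-cAMP-cryptate added; 1hr RT; 665/615 nm read.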

[16] = molecular target: Beta-2 adrenergic receptor (Homo sapiens) (UniProt P07550); assay: Adrenergic beta2 receptor (ADRB2) small molecule agonists, cell-based qHTS assay (AID 1963593);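 further: CHO cells stably overexpressing human ADRB2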
Summary of the method: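 CHO cells stably over-expressing ADRB2 were plated overnight at 37C, then dosed with compounds plus a stimulation mix containing 100uM IBMX and 25uM Ro-20-1724 for 0.5hr at room temperature. cAMP was measured by HTRF competition, 1hr.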

[17] = molecular target: D(2) dopamine receptor (Homo sapiens) (UniProt P14416); assay: Dopamine D2 receptor (DRD2) small molecule antagonists, cell-based qHTS assay (AID 1963595; active means well fitted inhibition curve with a large enough effect in the signal ratio in the repeat runs, with a control signal flat; the % refers to the signal ratio)
Chain of D(2) dopamine receptor (Homo sapiens) (P14416 whole entry, looked up): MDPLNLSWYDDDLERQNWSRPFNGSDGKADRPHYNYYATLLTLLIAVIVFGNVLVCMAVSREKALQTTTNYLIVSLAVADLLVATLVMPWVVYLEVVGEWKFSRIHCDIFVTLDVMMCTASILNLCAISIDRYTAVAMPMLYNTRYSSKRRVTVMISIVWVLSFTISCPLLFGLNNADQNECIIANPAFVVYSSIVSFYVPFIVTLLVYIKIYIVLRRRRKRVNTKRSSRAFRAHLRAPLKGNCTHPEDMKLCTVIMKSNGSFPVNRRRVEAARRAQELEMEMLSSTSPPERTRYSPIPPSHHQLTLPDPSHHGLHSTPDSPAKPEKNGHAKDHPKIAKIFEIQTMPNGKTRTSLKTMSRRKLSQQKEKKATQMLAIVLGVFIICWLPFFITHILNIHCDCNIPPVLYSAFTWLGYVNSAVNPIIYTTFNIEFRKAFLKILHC
Summary of the method: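 Antagonist mode in DRD2-HEK293 cells: after compound addition with 0.1 mM Ro20-1724, cells received quinpirole (12 nM) and NKH477 (200 nM) for 30 min at room temperature; HTRF cAMP read after 1 h detection.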

[18] = p53 small molecule agonists, cell-based qHTS assay with human liver microsomes: qHTS cell viability counter screen (AID 1963579); further: nearly all actives have a fitted effect of over 45% in size
Summary of the method: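 p53RE-bla cells (4,000/well) were pre-incubated 5 h at 37 C, then given compounds in DMSO plus human liver microsomes (0.5 mg/mL final) and NADPH (0.5 mg/mL final) for 16 h at 37 C. Viability was read by CellTiter-Glo luminescence.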

[19] = molecular target: D(2) dopamine receptor (Homo sapiens) (UniProt P14416); assay: Dopamine D2 receptor (DRD2) small molecule agonists, cell-based qHTS assay (AID 1963594); further: nearly all actives have a fitted effect of over 35% in size
Summary of the method: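 cAMP accumulation in DRD2-HEK293 cells measured by HTRF after 1 h detection; compounds added 10 min before NKH477 (200nM […]) forskolin-analogue stimulation, 30 min at room temperature, with Ro20-1724 present at 0.1 mM final.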

Measured: Potency

CC(=O)NO
inactive: [1] | [2] | [3] | [4] | [5] | [6] | [7] | [8] | [9] | [10] | [11] | [12] | [13] | [14] | [15] | [16] | [17]

ONc1ccccc1
inactive: [1] | [3] | [4] | [5] | [18] | [7] | [8] | [9] | [11] | [12] | [13] | [14] | [15] | [19] | [17]
active: [2] 60.5 µM

COc1ccc2c(c1)c(CC(=O)OCC(=O)O)c(C)n2C(=O)c1ccc(Cl)cc1
inactive: [1] | [2] | [3] | [4] | [5] | [18] | [6] | [7] | [15] | [19] | [17]

C1=CCCC1
inactive: [1] | [2] | [3] | [4] | [5] | [18] | [7] | [8] | [9] | [10] | [11] | [12] | [13] | [14] | [15] | [19] | [17]

CCCCCCCC/C=C\CCCCCCCC(=O)OC[C@@H](O)[C@H]1OC[C@H](O)[C@H]1O
inactive: [1] | [2] | [3] | [4] | [5] | [6] | [7] | [8] | [11] | [12] | [13] | [14] | [15] | [16]

Cc1occc1C(=O)Nc1ccc(C(=O)N2CCC(F)(F)/C(=C\C(=O)N3CCC(N4CCCCC4)CC3)c3ccccc32)cc1
inactive: [1] | [2] | [3] | [4] | [18] | [6] | [7] | [8] | [9] | [10] | [12] | [13] | [14] | [15] | [16] | [19] | [17]

C[C@@H]1C[C@H]2[C@@H]3CCC4=CC(=O)C=C[C@]4(C)[C@@]3(F)[C@@H](O)C[C@]2(C)[C@@]1(O)C(=O)CO
inactive: [1] | [2] | [3] | [4] | [5] | [18] | [6] | [13] | [14] | [15] | [19] | [17]

CC(CO)(CO)C(=O)O
inactive: [1] | [2] | [3] | [4] | [5] | [6] | [7] | [8] | [9] | [10] | [11] | [12] | [13] | [14] | [15] | [19] | [17]
